KDM5B inhibitor: blocks human KDM5B histone demethylase activity. Q9UGL1. AID 1347165. KDM5B demethylase, FDH-coupled NADH fluorescence (FDH is formaldehyde dehydrogenase). Potency, µM (series often up to 57.7 µM), usual class: inhibitors. 2.6% of 220,000 active; active = well fitted inhibition curve with a large enough effect; also: nearly all actives have a fitted effect of over 70% in size
Target sequence (Q9UGL1 whole entry, looked up): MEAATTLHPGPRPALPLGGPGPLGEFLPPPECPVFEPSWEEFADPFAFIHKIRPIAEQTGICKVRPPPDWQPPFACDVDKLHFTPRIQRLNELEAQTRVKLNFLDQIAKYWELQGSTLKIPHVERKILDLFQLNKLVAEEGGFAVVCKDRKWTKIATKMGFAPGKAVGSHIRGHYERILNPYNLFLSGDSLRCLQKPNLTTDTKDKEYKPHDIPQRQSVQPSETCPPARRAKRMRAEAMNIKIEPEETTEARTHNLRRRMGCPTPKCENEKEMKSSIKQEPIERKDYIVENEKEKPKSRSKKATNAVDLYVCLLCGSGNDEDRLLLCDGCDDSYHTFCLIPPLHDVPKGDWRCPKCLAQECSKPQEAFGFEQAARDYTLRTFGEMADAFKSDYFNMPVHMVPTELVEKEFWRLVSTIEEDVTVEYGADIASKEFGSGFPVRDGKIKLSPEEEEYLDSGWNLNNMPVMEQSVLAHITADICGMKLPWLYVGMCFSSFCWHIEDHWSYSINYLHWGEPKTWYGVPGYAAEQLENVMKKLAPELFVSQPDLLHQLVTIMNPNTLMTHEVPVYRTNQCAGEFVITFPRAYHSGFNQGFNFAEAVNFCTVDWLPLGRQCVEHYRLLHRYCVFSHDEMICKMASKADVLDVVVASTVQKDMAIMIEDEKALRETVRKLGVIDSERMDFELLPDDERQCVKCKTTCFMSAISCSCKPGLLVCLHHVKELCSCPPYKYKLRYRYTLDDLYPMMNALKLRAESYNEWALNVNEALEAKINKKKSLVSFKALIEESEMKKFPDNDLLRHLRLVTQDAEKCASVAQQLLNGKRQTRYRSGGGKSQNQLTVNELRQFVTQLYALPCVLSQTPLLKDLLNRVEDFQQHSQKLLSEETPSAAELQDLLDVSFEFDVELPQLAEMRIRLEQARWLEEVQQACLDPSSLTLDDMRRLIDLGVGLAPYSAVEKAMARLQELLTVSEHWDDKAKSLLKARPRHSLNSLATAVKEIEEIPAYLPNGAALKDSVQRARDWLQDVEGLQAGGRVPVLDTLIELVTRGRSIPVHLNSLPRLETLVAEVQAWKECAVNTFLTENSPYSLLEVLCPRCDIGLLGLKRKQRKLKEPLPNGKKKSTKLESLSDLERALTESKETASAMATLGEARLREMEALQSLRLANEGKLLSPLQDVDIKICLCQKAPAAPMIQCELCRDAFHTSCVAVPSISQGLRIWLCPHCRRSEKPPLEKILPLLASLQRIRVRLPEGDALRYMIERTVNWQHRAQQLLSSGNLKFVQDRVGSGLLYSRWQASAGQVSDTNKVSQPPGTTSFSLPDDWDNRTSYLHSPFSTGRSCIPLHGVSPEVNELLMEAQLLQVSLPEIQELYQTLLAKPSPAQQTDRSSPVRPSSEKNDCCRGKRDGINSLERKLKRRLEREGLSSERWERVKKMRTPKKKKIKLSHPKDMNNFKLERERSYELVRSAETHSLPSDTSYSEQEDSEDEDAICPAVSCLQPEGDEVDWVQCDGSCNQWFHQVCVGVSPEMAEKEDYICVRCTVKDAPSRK
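Measured: NADH fluorescence change, 30 min, RT. System: KDM5BΔAP 200 nM final, H3K4me3 peptide, α-KG, Fe(II), ascorbate, NAD⁺ plus FDH, pH 7.5 HEPES. Compounds: titrated, 10 min pre-incubation with enzyme.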
A number is an active result. Many of the other results were omitted from the sample, so hits are more common in it than they were.

Cn1cc(C(=O)N2CCC3(CC2)CC(=O)N(CCCc2ccccc2)C3)cn1 was read as KDM5B inhibitor inactive.
Screening Cc1noc2c(-c3cn[nH]c3)cc(-c3ccccc3)nc12 returned KDM5B inhibitor inactive.
For CN1CCN(C(=O)c2cc(Br)cn2C)CC1 the results were KDM5B inhibitor inactive.
Screening COC(=O)[C@H](Cc1ccc(OC)cc1)NC(=O)[C@@H]1CNCCN1C(C)=O returned KDM5B inhibitor inactive.
`O=C(NCc1nnc2n1C(C(=O)NC1CC1)CC2)c1ccc(Cl)cc1Cl` (stereo not drawn) gave KDM5B inhibitor inactive.
Screening CCc1cccc(NC(=O)Cn2ccn3nc(-c4ccc(OC)c(OC)c4)cc3c2=O)c1 returned KDM5B inhibitor inactive.
`COCCNC(=O)CCc1c(C)nn(-c2cccc(C)c2)c1Oc1ccccc1` gave KDM5B inhibitor inactive.
Screening Cc1cn2c3c(=O)[nH]c(=O)n(C)c3nc2n1CCN1CCN(Cc2ccc(F)cc2)CC1 returned KDM5B inhibitor inactive.
COc1cccc(CN2CCC3(CC2)NCCc2c3[nH]c3ccccc23)c1 was read as KDM5B inhibitor inactive.
COC(=O)c1cc(C2CC2)nc2c1c(C)nn2CC(=O)NC(C)C was read as KDM5B inhibitor inactive.
For COc1ccc(OC)c(-c2cc(-c3ccccc3)nc3c(C)noc23)c1 the results were KDM5B inhibitor 35µM.
Screening CCOc1cc(=O)n2c(c1C(=O)NCc1cc(OC)ccc1OC)CCCC2 returned KDM5B inhibitor inactive.
For Cn1nc(C(=O)NCC(c2cccs2)N2CCCC2)c2ccccc2c1=O (stereo not drawn) the results were KDM5B inhibitor inactive.
Screening C/C(=N/Nc1ccccc1C(F)(F)F)c1cc(Cl)ccc1Cl returned KDM5B inhibitor inactive.
`CCCC(C)N1CC2(CCN(C(=O)c3cnn4ccccc34)CC2)OC1=O` (stereo not drawn) gave KDM5B inhibitor 28µM.
Cc1cccc(C)c1-c1nc(C(=O)N2CCOCC2)n2ccccc12 was read as KDM5B inhibitor 79µM.
`O=C(NCc1ccccn1)c1cc(C(F)(F)F)cc(C(F)(F)F)c1` gave KDM5B inhibitor inactive.
Screening CC(C)c1ccc(CNC(=O)c2cc3n(n2)CC(c2ccc(Cl)cc2)OC3)cc1 (stereo not drawn) returned KDM5B inhibitor inactive.
`Cc1ccc2nc(C(=O)N(C)Cc3cc(-c4cccnc4)no3)cn2c1` gave KDM5B inhibitor inactive.
Screening O=C(C1CCCO1)N1CCc2c(n(Cc3cccnc3)n(CCc3ccccc3)c2=O)C1 (stereo not drawn) returned KDM5B inhibitor inactive.
For COc1ccc(Cl)cc1-c1cc2c(cn1)CN(Cc1cccnc1)CCN2 the results were KDM5B inhibitor 31.6µM.
Screening CN(C)C(=O)c1cc(C(C)(C)C)c2cccn2n1 returned KDM5B inhibitor inactive.
`CNS(=O)(=O)c1cc(NS(=O)(=O)c2ccc(Br)cc2Cl)ccc1C` gave KDM5B inhibitor inactive.
For N#Cc1cc2c(cc1-c1cc3c(cc1C(=O)C1CC1)OCCO3)OCCO2 the results were KDM5B inhibitor inactive.
For Cc1ccc(COc2cccc(CNC3CC3)c2)cc1 the results were KDM5B inhibitor inactive.
For Cc1cn2nc(C(=O)NCc3ccc(C(C)C)cc3)cc2c(N2CCCC2)n1 the results were KDM5B inhibitor 35.5µM.
`COc1ccc(-c2cc(-c3cccc(NC(C)=O)c3)cn3cncc23)cc1` gave KDM5B inhibitor 8.91µM.
`Cc1ccc(CNC(=O)Cn2c(N3CCc4ccccc4C3)nc(C)cc2=O)cc1` gave KDM5B inhibitor 28µM.
`CN(C)C(=O)CO[C@@H]1COCC[C@H]1NC(=O)c1cccc(-n2cccn2)c1` gave KDM5B inhibitor inactive.
COc1nccnc1NC1CCN(C(=O)c2ccccc2)CC1 was read as KDM5B inhibitor 31.6µM.
CCOc1ccc(C2=Nn3c(nnc3-c3cccc(C)c3)SC2)cc1 was read as KDM5B inhibitor inactive.
For O=C(c1ccoc1)N1CCCC(c2noc(COc3ccccc3)n2)C1 (stereo not drawn) the results were KDM5B inhibitor inactive.
`COc1cccc(N2C(=O)NC(=NC3CCCC3)C23CCCN([S+](=O)([O-])c2cccc(OC)c2)C3)c1` (stereo not drawn) gave KDM5B inhibitor inactive.
CSc1nc2ccc(NC(=O)c3nn(C)c(=O)c4ccccc34)cc2s1 was read as KDM5B inhibitor inactive.
`Cc1cc(C(=O)NCC(C)C)c2c(C3CCCN3)noc2n1` (stereo not drawn) gave KDM5B inhibitor inactive.
For COc1ccccc1CCC(=O)N1C[C@@H](CO)[C@H](NC(C)=O)C1 the results were KDM5B inhibitor inactive.
c1cncc(-c2ccnc(NCCCn3nccc3C3CC3)n2)c1 was read as KDM5B inhibitor 28.2µM.
`C[S+](=O)([O-])N1CC2(CCCN(Cc3ccc(Cl)cc3)C2)Cc2ccccc21` (stereo not drawn) gave KDM5B inhibitor inactive.
Screening COc1ncccc1C(=O)N1CCCC(c2nnc(Cn3ccnc3)n2C)C1 (stereo not drawn) returned KDM5B inhibitor inactive.
`Cc1ccc(C2Cn3cnc(C(=O)N4CCC(C(=O)NC(C)c5ccccc5)CC4)c3CO2)cc1` (stereo not drawn) gave KDM5B inhibitor inactive.
Screening Cc1ccc(NC(=O)C2=CCN(Cc3ccccc3F)CC2)cc1 returned KDM5B inhibitor inactive.
For Cc1n[nH]c(C)c1C(N)C(=O)N1CC2(C)CN(C)CC(C)(C1)C2O (stereo not drawn) the results were KDM5B inhibitor inactive.
Screening O=C1Cc2c(-c3cccc(N4CCOCC4)c3)n[nH]c2CN1CCOc1ccccc1 returned KDM5B inhibitor inactive.
COc1cc(C(=O)NCc2c[nH]c3ncccc23)nc2ccccc12 was read as KDM5B inhibitor inactive.
For COCCNC(=O)c1cc(C2CC2)nc2c1c(C1CCNC1)nn2C (stereo not drawn) the results were KDM5B inhibitor 89µM.
For COc1ccc(-c2cc(C(=O)Oc3cccc(Br)c3)no2)cc1 the results were KDM5B inhibitor inactive.
Screening O=C1CC2(CCN(C(=O)C3CCc4ccccc43)CC2)CN1Cc1ccccc1 (stereo not drawn) returned KDM5B inhibitor inactive.
Screening CCOc1ccccc1C(=O)N[C@@H]1CN(c2ccncn2)C[C@H]1CO returned KDM5B inhibitor inactive.
Screening CN1CCOc2c(C(=O)NCc3cnn(C)c3)cc(-c3ccc(CO)cc3)cc21 returned KDM5B inhibitor 20µM.
CCCCn1c(=O)[nH]c(=O)c2c1nc(COC(=O)/C=C/c1cc(Cl)c(OC)c(OCC)c1)n2C was read as KDM5B inhibitor inactive.
For O=C(Nc1ccc(Br)cc1)N1CCN(c2nc3ccccc3n2Cc2ccccc2)CC1 the results were KDM5B inhibitor inactive.
For CC(C)OCCCNc1nc2c(c(=O)n(C)c(=O)n2C)n1Cc1ccc(Br)cc1 the results were KDM5B inhibitor inactive.
`CCCCNC(=O)c1nnn2cc(C)[nH]c(=O)c12` gave KDM5B inhibitor inactive.
`COC(=O)c1ccc2c(=O)[nH]c(CN(C)CC(=O)Nc3cccc(F)c3)nc2c1` gave KDM5B inhibitor inactive.
Screening COCCN1C(=O)[C@H]2CN(Cc3cccc(OC(F)(F)F)c3)C[C@H]2C1=O returned KDM5B inhibitor inactive.
For CCCc1cc(=O)[nH]c(Nc2nc(C)c3cc(C)c(C)cc3n2)n1 the results were KDM5B inhibitor inactive.
CC(C)c1ccc([S+](=O)([O-])c2nnn3c2nc(NC2CC2)c2ccccc23)cc1 was read as KDM5B inhibitor inactive.
For O=C(O)CCC(=O)N1N=C(c2ccsc2)CC1c1ccccc1 (stereo not drawn) the results were KDM5B inhibitor inactive.
